High-throughput results deposited in PubChem by Center for Chemical Genomics, University of Michigan.
Dicer processing: inhibitors of Dicer pre-microRNA processing, primary screen, biochemical, cat-ELCCA, chemiluminescence; Endoribonuclease Dicer (Homo sapiens), Q9UPY3; z-score at 25 µM; cat-ELCCA pre-miR-21 Dicer processing; active compounds read high; actives 6% (n = 47,000); in the data active = z-score above about 3, passing the limit was not always enough;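 also: plate controls were vehicle for no effect and no enzyme for full effect; higher signal means more uncleaved substrate so more Dicer inhibition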
* = called active by the depositor. Many of the other results were omitted from the sample, so hits are more common in it than they were.

SMILES	Dicer processing
Cn1cnc2c1c(=O)n(CC(O)CN1CCN(CCO)CC1)c(=O)n2C (stereo not given)	1.3
O=C(Oc1c(-c2ccccc2)c(=O)n2c3c(cccc13)CCC2)c1cccs1	-1
COc1ccc2c(c1)CCc1sc(NC(C)=O)nc1-2	3.5*
CN(C)CCCNc1cccc(Cl)c1C#N	1.2
Fc1cccc(Cl)c1CSc1nnc(-c2cn3cc(C(F)(F)F)cc(Cl)c3n2)o1	-0.51
COc1cc(-c2nc3ccc(OC(C)=O)cc3c(=O)o2)ccc1OC(C)=O	-2.1
CCOC(=O)C(=CNCCNc1ccc(C(F)(F)F)cc1[N+](=O)[O-])C(=O)OCC	-0.26
COc1ccccc1N(CC(O)COc1ccc(Cl)cc1)S(=O)(=O)c1ccccc1 (stereo not given)	0.31
CCCCCc1ccc(C(=O)NCc2cccs2)cc1	-0.45
Cc1cc(C)n2c(SC(CNS(=O)(=O)c3ccccc3)c3ccccc3)nnc2n1 (stereo not given)	2.2
Cn1c(=O)c2c(nc(Cl)n2Cc2ccccc2)n(C)c1=O	-3.9
CC(C)(C)C(=O)OC12C=CC(O1)C1C(=O)N(c3cc(C(F)(F)F)cc(C(F)(F)F)c3)C(=O)C12 (stereo not given)	1.4
CSc1nc2ccccc2n1CCOc1ccccc1	-1.9
CCOc1ncnc2c1sc1nc(C)cc(C)c12	1.1
Nc1ccccc1CC(c1c[nH]c2ccccc12)c1c[nH]c2ccccc12	4.8*
Cc1ccc(C2=NN3C(C2)c2ccccc2OC3c2ccc(F)cc2)o1 (stereo not given)	2.1
C/C(Cc1ccccc1)=N\NC(=O)c1ccncc1	-0.68
CC1=C(C(=O)OC2CCCCC2)C(c2ccc(N(C)C)cc2)C2=C(CC(C)(C)CC2=O)N1 (stereo not given)	0.27
COc1cc(OC)cc(-c2nc(-c3cc4ccc(C)cc4[nH]c3=O)no2)c1	0.27
CCO/C=N\C1=C(C#N)C(c2ccc(Cl)cc2)c2ccc3ccccc3c2O1 (stereo not given)	3.9*
O=C1C=C(c2ccccc2)OC(c2ccc([N+](=O)[O-])cc2)O1 (stereo not given)	-0.29
COc1ccc(NC(=O)N2CCN(c3ncccn3)CC2)cc1	-1.4
CC1=C(C(=O)OCCOc2ccccc2)C(c2ccccc2Br)C2=C(CCCC2=O)N1 (stereo not given)	0.27
Cc1ccc2c(c1)C(O)(CC(=O)c1ccc(C(C)(C)C)cc1)C(=O)N2 (stereo not given)	-0.13
Cc1csc2c(=O)sc(NC(=O)c3ccc(C(C)(C)C)cc3)nc12	0.15
SMILES	Dicer processing
O=C(Nc1ccccc1)c1cc(Br)cc2c1OCC2	-1.5
CSc1ccc(C=C2C(=O)OC(C)(C)OC2=O)s1	0.88
Cc1nc(SCC(=O)c2ccccc2)c(C#N)c(C)c1C	4.4*
CCn1c(NCc2ccccn2)nc2ccccc21	0.67
Cc1cn(-c2ccccc2)nc1C(=O)Nc1nn(C)c2ccccc12	1.2
O/N=C/c1c(-c2ccc(Cl)cc2)[nH]c2ccccc12	5*
CC(=O)Nc1nc(NC(C)=O)nc(N2CCCCC2)n1	-0.69
CCS(=O)(=O)c1ccc(O)c(NC(=O)CSCC(=O)O)c1	0.39
CC1(C)CC(=O)C2=C(C1)N1C(=C(C#N)C2c2ccccc2F)N=C(N)c2ccccc21 (stereo not given)	3.2*
CC(C)(C)c1cc2nc(-c3ccccc3)cc(=O)n2[nH]1	-1.1
C=CCN1C(=O)C2(/C(=C(/O)c3ccc(F)cc3)C(=O)C(=O)N2CCCN(C)C)c2ccccc21 (stereo not given)	2.1
Cc1nnc(N2C(=O)C(O)=C(C(=O)c3cccs3)C2c2ccc(Cl)cc2)s1 (stereo not given)	0.95
CC(C)(C1=N[C@@H](C(C)(C)C)CO1)C1=N[C@@H](C(C)(C)C)CO1	0.69
OCCSc1nc2ccccc2n1CCOc1ccccc1	3.9*
CCOC(=O)c1ccc(N=C(N)SCc2ccccc2)cc1	2.2
CC(C)COCC1CC2(CC(C)(c3csc(Nc4ccccc4)n3)OC2=O)C(=O)O1 (stereo not given)	1.3
Cn1c(=O)c2c(c3ccccc31)OC(=O)CC2c1ccc(F)cc1 (stereo not given)	-1.2
COC(=O)c1c(NC(=O)CCCOc2ccc(Cl)cc2)sc2c1CCC2	1.5
CCOc1ccc(OCC)c(S(=O)(=O)n2ccnc2)c1	-0.13
Nc1ccc(Oc2ccccc2)cc1	5*
O=C1CC(NCC2CCCO2)C(=O)N1c1ccc(F)cc1 (stereo not given)	-2.5
CC1CCC2C(=O)N(c3cccc(O)c3)C(=O)C2C1 (stereo not given)	1.1
CSCC(CSC)OC(=O)Nc1ccc(Cl)cc1	1.3
Cc1ccc(S(=O)(=O)N2CN3CN(C2)CN(S(=O)(=O)c2ccc(C)cc2)C3)cc1	-1.4
COCCCNC(=S)Nc1cccc(Cl)c1C	-1.7
SMILES	Dicer processing
COc1cc(C2Nc3ccccc3NC3=C2C(=O)CC(c2ccc4c(c2)OCO4)C3)ccc1OC(C)=O (stereo not given)	1.4
COC(=O)c1cccc(NC(=O)NCc2ccccc2)c1C	0.6
CCOC(=O)C1=CS/C(=C2/C(=S)C(C)(C)Nc3c(OCC)cccc32)S1	3.7*
O=C(Nc1ccc(F)cc1)c1sc2ccccc2c1Cl	-0.53
CC(=O)/C(=C\Nc1cc(C)nc(C)n1)S(=O)(=O)c1ccc(Cl)cc1	-2.8
COc1cc2c(C(=O)O)c(C)n(-c3ccccc3)c2cc1Br	3.1*
CCCCCNc1ncnc2c1sc1nc3c(cc12)COC(C)(C)C3	1.8
Cc1ccc(Nc2nc(-c3ccc(O)cc3)cs2)nc1	4.4*
Nc1nc2nc(-c3ccc(OCc4ccccc4)cc3)cc(C(F)(F)F)n2n1	0.12
O=C(CSc1nc(SCC(=O)c2ccccc2)c2ccccc2n1)c1ccccc1	0.61
COc1ccc(-c2cc3ccccc3c(=O)o2)cc1	-0.62
CC(=O)C(C)(C)OC(=O)NCCc1ccc(Cl)cc1	7.2*
COC(=O)c1cn(CC(=O)N2CCOCC2)c2ccccc12	6*
CC(C)N1C(=O)C(O)(CC(=O)c2ccc3c(c2)OCCO3)c2ccccc21 (stereo not given)	-0.38
COc1ccc(OC)c(Sc2ccc(Cl)cc2[N+](=O)[O-])c1	0.07
CSc1sc(C#N)c2c1S(=O)(=O)N(C)c1ccccc1-2	-0.38
Clc1ccc2nc3c(nc2c1)Nc1ccccc1S3	0.76
COC(=O)/C(C#N)=C/c1cc(Br)c(OC(C)=O)c(OC)c1	2.7
CC(=O)NC(NCc1ccc(F)cc1)(C(F)(F)F)C(F)(F)F	-1.1
Cc1nnc(NC(=O)CCCC(=O)O)s1	3.7*
C/C(=N\O)c1ccn(S(=O)(=O)c2ccc(Cl)cc2)c1	0.09
CCc1ccc(-c2nnc(-c3ccc(Cl)cc3)o2)cc1	3.3*
C/C=C(\C)C(=O)NC(=S)NNC(=O)c1ccc(N(C)C)cc1	-1.5
CCOC(=O)C1=C(C)NC2=C(C(=O)CC(C)(C)C2)C1c1ccc(OC)cc1OC (stereo not given)	0.08
CCOC(=O)c1c(N)oc2c(-c3ccc(C)cc3)c3c(C(=O)OCC)c(N)oc3cc12	-1.6
CCOc1nc(-c2cccc(OC)c2)ccc1-c1noc(-c2ccncc2)n1	1.1
CC(C)C(=O)N(c1ccc2oc(=O)sc2c1)S(=O)(=O)c1ccc(F)cc1	-3.1
COc1cc2nc(-c3cccc(Br)c3)oc(=O)c2cc1OC	27*
CCC1CCCCN1C(=O)CSc1nc(-c2ccco2)cc(C(F)(F)F)n1 (stereo not given)	0.04
